For 24 molecules, binding signal results are on record in publication PMC12136788.

Where a chain is given by its changes, count along the chain named. In all, about 24,000 sequences were measured (“enrichment r”: median about 0.99, highest 2% from about 3.7 on). This excerpt belongs to a sample that is enriched for the highest values.

The labels stand for the following.
T1: UNK ZnF1-3 (human, UniProt Q9C0B0 31-174)
T1 sequence: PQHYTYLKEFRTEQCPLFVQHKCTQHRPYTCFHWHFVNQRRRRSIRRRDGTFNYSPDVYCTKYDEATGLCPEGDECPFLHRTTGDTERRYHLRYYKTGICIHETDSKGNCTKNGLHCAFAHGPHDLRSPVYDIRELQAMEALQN

B1: chr22:19452774:19452775:-_ENSG00000070010_ENST00000399523|hu_hu|hu_hu_hu_mus_False|58_88 (ssRNA)
RNA: GGGAGUUCUACAGUCCGACGAUCCUUCUCAUUGUAGUUGAUAGCAAUCACAUCCCCAGUCGUCAGACAGGCGAAGUUCCUAAGUGCAUUUUCUAAUACCGCUUUAGGGUUGGUAAUAUCCAGGAAGUCUGGGCUCUGAGGCUGCAACAGAGGAUUGAGCAUCA
B2: 91655523_91655643_1000_CDS_ENSMUSG00000022961_ENSMUST00000114036|mouse|control|control (ssRNA)
RNA: GGGAGUUCUACAGUCCGACGAUCCUCCGAUGGUGCUUCUACAGGCUGCUCUGGCAAUCUUUGCACGUCAGUUGUAGAUGACUCUGGAAAAUCCAUUGUUGAUGGGCUUGGUUCAGGGUGCACCUCAGUAGGUGUCUCUGACACCAACAGAGGAUUGAGCAUCA
B3: chr16:2011185:2011186:+_ENSG00000140990_ENST00000268668|hu_hu|motif|central (ssRNA)
RNA: GGGAGUUCUACAGUCCGACGAUCCACGCGGCGGUACUGCCGGUGGUAGUAGUAAUACCUGUUCUUUGCGUGCUGCCGCUCGGUAAAUUCUCUCACGAGGGUCACGGGUCGGUCCACGAUGAGGUCGAACGCUUUCAUCAUGUACAACAGAGGAUUGAGCAUCA
B4: chr10:75542919:75542920:+_ENSG00000172586_ENST00000372833|hu_mus|FALSE|FALSE (ssRNA)
RNA: GGGAGUUCUACAGUCCGACGAUCUGAGAGUUCAUUGAAAAUAUUUCUCCAUUUUCAGAUGAGAUGAGAUUUGUUGGGAAAUCUCUGUAACAACUUGGUCAUCUUGUGGGGAGAUAAACUCUCGGACUGUCCCAGAGACUCCUGCAACAGAGGAUUGAGCAUCA
B5: chr15:85967975:85967976:+_ENSMUSG00000035900_ENSMUST00000088931|mus_mus|motif|central (ssRNA)
RNA: GGGAGUUCUACAGUCCGACGAUCACAGAGCAUUUUAGGUUUAUUAAAUAAAAAUUAUAAUUUAUACAAGACUUUGUAUCGGAACAAGGUUUUCUUUUUUUAAAAAAAAAAGUGACAGAGGAUUUUUUUUCCUAUCAGUUCUUUCAACAGAGGAUUGAGCAUCA
B6: chr15:85967975:85967976:+_ENSMUSG00000035900_ENSMUST00000088931|mus_mus|FALSE|FALSE (ssRNA)
RNA: B5 RNA with G80U, G81A
B7: chr5:162868235:162868236:+_ENSG00000113328_ENST00000340828|hu_hu|motif|central (ssRNA)
RNA: GGGAGUUCUACAGUCCGACGAUCCCAACACACCUUCUCCAAUACAAUCUUUUCCAUUCUCAUCAAGUCUGAAACCGUAAACCGGUAUUGACUUAUUCGGAUCAAGUCAGUUGCCAAUGGGACAUUCCUUUCCUCUUCUAUUGACAACAGAGGAUUGAGCAUCA
B8: chr9:14812383:14812384:-_ENSMUSG00000031934_ENSMUST00000164273|mus_mus|mus_mus_mus_hu_True|28_108 (ssRNA)
RNA: GGGAGUUCUACAGUCCGACGAUCAUAGCUCAAGUAGAUACACGCUAACAGUAUAAUGAUGAGUGUCAGCAGGCGGCAGCUAAUGUACUUGAUGAUUAAAUUAUUAGAGUUCUUUUUUGUCUUCAAGUACUGCUCCACAAUUGGCAACAGAGGAUUGAGCAUCA
B9: chr2:160855017:160855018:-_ENSMUSG00000057133_ENSMUST00000039782|mus_mus|FALSE|FALSE (ssRNA)
RNA: GGGAGUUCUACAGUCCGACGAUCAUCCUUUUCCAGUUCUUCCAUUGUGGCCCAUUUACAAUGUAAAUAGGAAAAAUUUCUAUACUUAACGUAGAAAAGCUCUAGGUCGAAUGGAGGUUCUCCUGGGUGAACCUCCUGGACAGUCAACAGAGGAUUGAGCAUCA
B10: chr7:150915252:150915253:-_ENSG00000033050_ENST00000287844|hu_mus|FALSE|FALSE (ssRNA)
RNA: GGGAGUUCUACAGUCCGACGAUCCUUCCCUGCUCCAUUGGGUCCUACCAGAGCCACUCGUGUGUCAAGAUCAAUACCAAAUUCUAGAUUAUUGUAGAUGCAAGGCCCGUCUUUCGUAUAUUUGAAGCUCACGUUCUGCACCAUCAACAGAGGAUUGAGCAUCA
B11: chr2:78753848:78753849:+_ENSMUSG00000027011_ENSMUST00000028398|mus_mus|FALSE|FALSE (ssRNA)
RNA: GGGAGUUCUACAGUCCGACGAUCGUUAUCUCCUUUAGGCCCAGCACUGCAGUUAGGAGGAGGAUCAAGGGUUAUCUCUGCUAGCUCCUUCUGAAUUCUUUUAGCACUAGUGGAUAACUUAGCAGUCGUUUUGCUAGAGAGUUUCAACAGAGGAUUGAGCAUCA
B12: chr2:4828950:4828951:+_ENSMUSG00000026662_ENSMUST00000115019|mus_hu|FALSE|FALSE (ssRNA)
RNA: GGGAGUUCUACAGUCCGACGAUCUAAAAUCUAGUUUUUCCCGAUAAAUUGUACUUUAGGCAAAACCCUCCCAACGCUUCUAAAAUAAUACUAAAAGGGGCAUCUGAUUAUACAAGAGCAAUUUAAAAAAUUAAAUAUUUAUUUCAACAGAGGAUUGAGCAUCA
B13: chr11:30747457:30747458:+_ENSMUSG00000040850_ENSMUST00000041231|mus_mus|motif|central (ssRNA)
RNA: GGGAGUUCUACAGUCCGACGAUCACCCUUAAAGAGGCAGAAACGCCGGGGACUAAACUUAUCUCUUCCUUUUCUGUCUUCGGAAGAUAGAAAUGUGAUUAACUGCUCAACAAACUUAGGAUCAGAAAAACGAUCAUAUAUAAUCAACAGAGGAUUGAGCAUCA
B14: chr11:43534790:43534791:+_ENSMUSG00000044950_ENSMUST00000129229|mus_mus|FALSE|FALSE (ssRNA)
RNA: GGGAGUUCUACAGUCCGACGAUCUCUGAUUUUCUCAUGUGUUCUCCAUUCAUUAAACAAGAAAAAUUAAGGGGUUUCAUACUAUGUAUUUAGCAAAGACAAGGAAAUCUGAAAUCUCUGUUAAGAAUUCAUGUUCCAUGCACCCAACAGAGGAUUGAGCAUCA
B15: chr2:4828950:4828951:+_ENSMUSG00000026662_ENSMUST00000115019|mus_hu|motif|central (ssRNA)
RNA: B12 RNA with U80G, A81G
B16: chr1:39494447:39494448:+_ENSG00000168653_ENST00000372967|hu_mus|hu_hu_hu_mus_False|68_88 (ssRNA)
RNA: GGGAGUUCUACAGUCCGACGAUCGCACCGAGCGGCGUUCUUAUAGGGCUGUUCACCGCUUAGGAACGUCAACCAUCGGUCCAGGCUGAUGCCCAGCUUUUUCUGUAUGUCAAGGAAAGGCAUGGCUCUGCAGUGCCCUUGUCACAACAGAGGAUUGAGCAUCA
B17: chr14:76904540:76904541:+_ENSMUSG00000022010_ENSMUST00000022587|mus_hu|motif|central (ssRNA)
RNA: GGGAGUUCUACAGUCCGACGAUCAAAGAAAUUGAAAAAUGUCUCAGUUGGUAAACUCCUAGAUCCAUCGCCACUGGUCGGCACCAUUGGGAUUUCAUGCAAUUGCAGCCAAAAACACCCUCGUGGAAAAAAAGAGGGAACACCCAACAGAGGAUUGAGCAUCA
B18: chr10:1038518:1038519:+_ENSG00000107937_ENST00000545048|hu_hu|hu_hu_hu_mus_False|28_58 (ssRNA)
RNA: GGGAGUUCUACAGUCCGACGAUCCAGUCUGUCAUGGUAAUUCUGUUGAGUAAAUUUGACUUUUCUCAUAUAAAAAUGUCUAAUGCGAUGAAUUUGAUAAUGUUUAUGAAUAACGGUUGGAGUCUUUCGUUGAGUCUUGGAUAACAACAGAGGAUUGAGCAUCA
B19: chr15:88518400:88518401:-_ENSMUSG00000022387_ENSMUST00000109381|mus_mus|FALSE|FALSE (ssRNA)
RNA: GGGAGUUCUACAGUCCGACGAUCCCCGUCUUAUUAAAUAAGCGGUACUCUGUGUAAAGAGCAUGAUCUACAAAAUUAUUAAACAUUCAAAAGUCUUUAAAAAAAAAAAAAAACCCUACAGAUUAGAAUAAGUGAGGCCUCGGCCAACAGAGGAUUGAGCAUCA
B20: chr7:90019461:90019462:+_ENSMUSG00000057706_ENSMUST00000082237|mus_hu|FALSE|FALSE (ssRNA)
RNA: GGGAGUUCUACAGUCCGACGAUCCGUCACAAUUGUGUGAUUAUUAAAAUAAUACAGUGUUCUUUGCCAUAAGGCCAUACUAAAAUAAAAAGAUUUAACCCAGCUACAAAAAAGUUCACUGAACUUAAAUUAAAAUACUUGUAACAACAGAGGAUUGAGCAUCA
B21: chr15:88518400:88518401:-_ENSMUSG00000022387_ENSMUST00000109381|mus_hu|FALSE|FALSE (ssRNA)
RNA: GGGAGUUCUACAGUCCGACGAUCCCCGUCUUAUUAAAUAAGUGGUACUCUGUGUAAAGAGCAUGAUUUACAAAAUUAUUAAACAUUCAAAAGUCUUUAAGAAAAAGCUACAUAUCAAAGAAAGUGACGCCAGCAGCACGGCCUCAACAGAGGAUUGAGCAUCA
B22: chr11:120466956:120466957:+_ENSMUSG00000025135_ENSMUST00000093140|mus_mus|FALSE|FALSE (ssRNA)
RNA: GGGAGUUCUACAGUCCGACGAUCCAAGCAGAGGCCUCCAGCACGGCUCGGAACUGUAAUGAGUUUUACUUAUUGAAUAAAGUGUCAAUGUGAUGGGAAAACAAAACAGUCAGCAAAGCUCCUUUCAACCUUGUCCCAGCCAAACAACAGAGGAUUGAGCAUCA
B23: chr7:90019461:90019462:+_ENSMUSG00000057706_ENSMUST00000082237|mus_mus|FALSE|FALSE (ssRNA)
RNA: GGGAGUUCUACAGUCCGACGAUCCGUCACAAUCGUGUGAUUAUUAAAAUAAUACAGUGUUCUUUGCCAUAAGGCCAUACUAAAAAUAAAAAGAUUUAACCCAGCUACAAAAAAGUUCACUGAACUUAAAUUAAAAUACUUGUACAACAGAGGAUUGAGCAUCA
B24: chr6:53132721:53132722:-_ENSG00000012660_ENST00000304434|hu_hu|FALSE|FALSE (ssRNA)
RNA: GGGAGUUCUACAGUCCGACGAUCUUACCUGUUUGACCACUGCCUCAAAUGUGUGAGAUGUGAUUUUAUGAUAAGCAGUCUAUUAUUUUUAAACAAGAGGUUCUAAACACAUCUUUAGAUUCUAAGCAGAAAGAAAUUACAAGUCAACAGAGGAUUGAGCAUCA

This assay concerns the target T1, UNK ZnF1-3. Description: nsRBNS (natural sequence RNA bind-n-seq); RBNS binding buffer (assumed for nsRBNS): 25 mM Tris pH 7.5, 150 mM KCl, 3 mM MgCl2, 0.01% Triton X-100, 500 ug/ml BSA, 20 U/ml SUPERase-In, 4 C; UNK is unkempt and MSI1 is Musashi-1; names of the RNAs are library labels; protein concentration not given here; high values mean tight binding.
The molecule B1 returned a binding signal of 0.785 enrichment R.

For B2, the binding signal is 0.484 enrichment R.

Take B3: the binding signal was 0.392 enrichment R.

Regarding B4, the binding signal worked out at 0.344 enrichment R.

Turning to B5, the binding signal was 7.03 enrichment R.

The molecule B6 came in with a binding signal of 4.57 enrichment R.

Take B7: the binding signal is 0.785 enrichment R.

Consider B8, for which the binding signal came to 1.06 enrichment R.

The molecule B9 gave a binding signal of 0.614 enrichment R.

For the molecule B10, the binding signal was found to be 1.41 enrichment R.

In turn, B11 showed a binding signal of 1.05 enrichment R.

B12: the binding signal stood at 6.73 enrichment R.

As to B13, the binding signal is 0.632 enrichment R.

On to B14, for which the binding signal was found to be 0.874 enrichment R.

Molecule B15 came in with a binding signal of 4.08 enrichment R.

In turn, B16 displayed a binding signal of 0.613 enrichment R.

Molecule B17 registered a binding signal of 1.75 enrichment R.

B18 displayed a binding signal of 1.2 enrichment R.

Molecule B19 showed a binding signal of 6.27 enrichment R.

Molecule B20 showed a binding signal of 3.55 enrichment R.

In turn, B21 came in with a binding signal of 10 enrichment R.

Regarding B22, the binding signal is 1.39 enrichment R.

B23 registered a binding signal of 3.43 enrichment R.

Molecule B24 registered a binding signal of 1.61 enrichment R.
